Source: PubChem BioAssay (Tox21)
Calls of active or inactive are those of the source. Calls follow the shape of the dose curve; as a rule, active = well fitted curve in the direction sought with a large enough effect in the repeat runs; inconclusive = weak or mixed curves; inactive = flat fitted curve, though single readings scatter.

assay: qHTS assay to test for compound auto fluorescence at 590 nm (red) in HepG2 cells (AID 720674); settings: HepG2 autofluorescence, red 540/590 nm, 1 h; series mostly up to 91.3 µM; fluorescence, relative to Rose Bengal: at the top concentration
Text: U.S. Tox21 Program National Center for Advancing Translational Sciences [NCATS] NIH Chemical Genomics Center [NCGC] U.S. Environmental Protection Agency [EPA] National Institutes of Environmental Health Sciences [NIEHS] National Toxicology Program [NTP] U.S. Food and Drug Administration [FDA] Tox21 Assay Overview: Compound auto fluorescence often interferes with screening of the compound library against various biological targets and signaling pathways. Some of these compounds may have fluorophoric properties. Such properties may interfere with the assay outputs resulting in false positives and/or negatives. To decrease such complications and ensure the compound activities are relevant in terms of biological response, the Tox21 10K compound library was screened for auto fluorescence. From the fluorophores used as reporter signals in our screening assays, the auto fluorescence equivalencies of compounds against three fluorophores have been evaluated: Triamterene, Fluorescein and Rose Bengal sodium for blue, green and red fluorescence, respectively. The fluorescence intensities were measured using Excitation/Emission wavelengths at 405/460nm, 485/535nm and 540/590nm for blue, green and red labels, respectively. This assay includes the red fluorescence data.
Tox21 Assay Protocol Summary: 2,000 HepG2 cells in 5 uL of culture medium (MEM containing 10% FBS) per well were dispensed into black wall/clear bottom 1536-well plates using a Multidrop Combi Dispenser (ThermoFisher Scientific, Waltham, MA). The assay plates were incubated overnight at 37 C to allow cell attachment to the well bottom, followed by the transfer of 23 nL compound or DMSO vehicle by a pintool work station (Kalypsys , San Diego, CA). After the assay plates were incubated for 1 hr at 37 C and 5% CO2, fluorescence intensities in the assay plates were measured by an Envision (PerkinElmer, Shelton, CT) plate reader using three labels for measuring blue, green and red fluorescence at […] 460, 535 and 590 nm respectively.
% is scaled to controls: 0 for no effect and ±100 for the full control effect; potency is read from the fitted curve at half-maximal effect.

Compound	fluorescence, relative to Rose Bengal	Potency
CCOC(=O)c1cccnc1	0.473% [at 46 µM] (inactive)	
CC1=CC=C(C(C)C)CC1	0.0143% (inactive)	
CCC(CC)Nc1ccc(C)c(C)c1	0.421% (inactive)	
Cc1ccccc1S(=O)(=O)O	-0.305% [at 95.7 µM] (inactive)	
Nc1ncn([C@H]2C[C@H](O)[C@@H](CO)O2)c(=O)n1	-0.139% [at 46 µM] (inactive)	
CN(C)c1ccc(CCO)cc1	0.0307% (inactive)	
Nc1cc(C(=O)O)c(O)c(S(=O)(=O)O)c1	-0.116% (inactive)	
COc1cccc(N(C)C(=S)Oc2ccc3c(c2)CCCC3)n1	-0.0188% [at 46 µM] (inactive)	
Nc1ccccc1S(=O)(=O)c1ccccc1	0.0071% (inactive)	
Cc1[nH]c(C)c(Cl)c(=O)c1Cl	0.568% [at 46 µM] (inactive)	
C[N+]1(C)CCC(OC(=O)C(O)(c2ccccc2)C2CCCC2)C1 (stereo not given)		inactive
CCc1cc(C2=C(C(=O)O)N(c3ccccc3C(F)(F)F)S(=O)(=O)c3ccccc32)cc2c1OCO2	-0.177% (inactive)	
O=[N+]([O-])c1ccc2[nH]ncc2c1	-0.0004% (inactive)	
c1cc(CCCc2ccncc2)ccn1	0.161% (inactive)	
CO[C@@H]1[C@H](OC(=O)/C=C/C=C/C=C/C=C/C(=O)O)CC[C@]2(CO2)[C@H]1[C@@]1(C)O[C@@H]1CC=C(C)C		inactive
CCCn1cnc2c1c(=O)n(CCCCC(C)=O)c(=O)n2C	-0.566% [at 46 µM] (inactive)	
CCCCNc1ccc(C(=O)OCCOCCOCCOCCOCCOCCOCCOCCOCCOC)cc1	-0.666% [at 18.6 µM] (inactive)	
O=S(c1cc(Cl)cc(Cl)c1O)c1cc(Cl)cc(Cl)c1O	-0.0293% [at 46 µM] (inactive)	
CN(C)c1ccc(C(c2ccccc2)c2ccc(N(C)C)cc2)cc1	-0.0759% (inactive)	
O=CC1CC=CCC1 (stereo not given)	0.0063% (inactive)	

Compound	fluorescence, relative to Rose Bengal	Potency
CC/C=C\CCOC(=O)CC	-0.006% (inactive)	
CNCCCN1c2ccccc2CCc2ccccc21	-0.337% [at 18.6 µM] (inactive)	
O=C(O)c1ccc(S(=O)(=O)O)cc1C(=O)O	-0.0338% (inactive)	
O=C(O)CC(=O)C(=O)O	0.0063% (inactive)	
COc1ccnc(CS(=O)c2nc3ccc(OC(F)F)cc3[nH]2)c1OC (stereo not given)	0.162% [at 46 µM] (inactive)	
CCC(Cl)CCC(Cl)C(Cl)CC(Cl)C(Cl)C(Cl)CCl (stereo not given)	-0.034% (inactive)	
CCOC(=O)NCCOc1ccc(Oc2ccccc2)cc1	0.363% (inactive)	
CCN(CC)CCNc1ccc(CNC=O)c2sc3ccc(OC)cc3c(=O)c12	-0.29% (inactive)	
C[N+]1(CC2COC(c3ccccc3)(C3CCCCC3)O2)CCCCC1 (stereo not given)	0.0874% [at 46 µM] (inactive)	
Cc1nn(C)c(Oc2ccccc2)c1/C=N/OCc1ccc(C(=O)OC(C)(C)C)cc1	-0.132% (inactive)	
CC(C)=CCC/C(C)=C/CC/C(C)=C/CO	0.0119% (inactive)	
CCN(CC)c1ccc2c(-c3ccccc3C(=O)O)c3ccc(=[N+](CC)CC)cc-3oc2c1		1000 nM (active)
CCN(CC)CCOC(=O)C(c1ccccc1)C1CCCCC1 (stereo not given)	0.124% [at 46 µM] (inactive)	
CC(C)O.CC(C)O.CCOC(=O)/C=C(\C)O.CCOC(=O)/C=C(\C)O.[Ti]	-0.386% (inactive)	
CN1C[C@H]2c3ccccc3Oc3ccc(Cl)cc3[C@@H]2C1	0.132% [at 46 µM] (inactive)	
CCOC(=O)C(F)(F)F	-0.24% (inactive)	
Cc1cc(N)c2cc(NC(=O)Nc3ccc4nc(C)cc(N)c4c3)ccc2n1	0.574% [at 46 µM] (inactive)	
OC(CN1CCC(Cc2ccc(F)cc2)CC1)c1ccc(Cl)cc1 (stereo not given)	-0.487% [at 46 µM] (inactive)	
N=c1ccn2c(n1)O[C@H]1[C@H](O)[C@@H](CO)O[C@H]12		inactive
C/C(=C(\CCOP(=O)(O)O)SC(=O)c1ccccc1)N(C=O)Cc1cnc(C)nc1N	-0.226% [at 18.6 µM] (inactive)	
